We go through ten compounds from PubChem BioAssay (Tox21).

Assay [1] is described as follows: qHTS assay to identify small molecule antagonists of the thyroid receptor (TR) signaling pathway (AID 743065). Note: nearly all actives have a fitted effect of over 55% in size. Note: potency is the fitted concentration of half-maximal effect. Put shortly: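 Antagonism measured as loss of luciferase signal in GH3 cells stably carrying a TRE-luciferase reporter, co-treated with compound and T3 (1 nM final) for 23.5 h at 37 C. Viability was read in the same well by CellTiter-Fluor.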
For orientation: Quantitative high-throughput screening tests each substance at several concentrations.

In assay [2] the test system is thyroid hormone receptor (rat, GH3 cells). The experiment in a line: qHTS assay to identify small molecule agonists of the thyroid receptor (TR) signaling pathway (AID 743066; calls by dose curve).
Assay [3] addresses Estrogen receptor (Homo sapiens) (UniProt P03372). The experiment in a line: qHTS assay to identify small molecule antagonists of the estrogen receptor alpha (ER-alpha) signaling pathway (AID 743069; active = well fitted curve in the direction sought with a large enough effect in the signal ratio in the repeat runs, not every such curve was filed as active; inconclusive = weak or mixed curves, or effect the other way; inactive = no such curve, though single readings can be large or run the other way; the % refers to the signal ratio; note: potency is the fitted concentration of half-maximal effect). In short, it runs like this:
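Compound effects are measured against 17beta-estradiol stimulation in HEK293 cells with a UAS-controlled beta-lactamase reporter for ER-alpha. Exposure lasts 18 hr at 37C; LiveBLAzer B/G FRET substrate follows for 2 hr at room temperature.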

The nature of assay [4]: qHTS assay to identify small molecule antagonists of the estrogen receptor alpha (ER-alpha) signaling pathway - cell viability counter screen (AID 743074; calls by dose curve;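 note: HEK293 cells carrying ER-alpha-UAS-bla reporter stimulated with 17beta-estradiol; nearly all actives have a fitted effect of over 45% in size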).
Assay [5] concerns the target Estrogen receptor (Homo sapiens) (UniProt P03372). The assay can be described thus: qHTS assay to identify small molecule agonists of the estrogen receptor alpha (ER-alpha) signaling pathway (AID 743075; calls by dose curve; note: potency is the fitted concentration of half-maximal effect).
Assay [6] shares this target. The assay can be described thus: qHTS assay to identify small molecule agonists of the estrogen receptor alpha (ER-alpha) signaling pathway using the BG1 cell line (AID 743079). Note: nearly all actives have a fitted effect of over 20% in size. Note: potency is the fitted concentration of half-maximal effect.
Assay [7] can be described thus: qHTS assay to identify small molecule antagonists of the estrogen receptor alpha (ER-alpha) signaling pathway using the BG1 cell line (AID 743080; calls by dose curve;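 note: BG1 cells stimulated with 17beta-estradiol alongside compound; series mostly up to about 70 µM; nearly all actives have a fitted effect of over 25% in size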). Put shortly:
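Luminescence from a 4×ERE-luciferase reporter in BG1-Luc-4E2 cells served as read-out. Cells, pre-cultured 5 days in stripped-serum phenol-red-free medium, were exposed to compound with 17beta-estradiol co-stimulation for 21.5 h at 37 C.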

Assay [8] can be described thus: qHTS assay to identify small molecule antagonists of the estrogen receptor alpha (ER-alpha) signaling pathway using the BG1 cell line - cell viability counter screen (AID 743081).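 Note: compound given together with 17beta-estradiol as the ER stimulus; nearly all actives have a fitted effect of over 45% in size.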 Note: potency is the fitted concentration of half-maximal effect.
The nature of assay [9]: qHTS assay to identify aromatase inhibitors - cell viability counter screen (AID 743084).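 Note: cells stimulated with testosterone during compound exposure; nearly all actives have a fitted effect of over 55% in size.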
Assay [10] in a line: qHTS assay to identify small molecule that activate the aryl hydrocarbon receptor (AhR) signaling pathway - cell viability counter screen (AID 743086).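 Note: HepG2 liver cells carrying the AhR DRE luciferase reporter; series mostly up to about 70 µM; nearly all actives have a fitted effect of over 45% in size.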 In short, it runs like this:
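Cytotoxicity counter screen: CellTiter-Fluor signal (30 min, 37 C) in 4000 HepG2 cells/well carrying the DRE-luciferase reporter, following 24 h compound exposure at 37 C.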

The nature of assay [11]: qHTS assay to identify small molecule antagonists of the peroxisome proliferator-activated receptor gamma (PPARg) signaling pathway - cell viability counter screen (AID 743194). Note: nearly all actives have a fitted effect of over 55% in size. Put shortly: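 Viability was measured as CellTiter-Glo luminescence in GeneBLAzer PPARg UAS-bla HEK293H cells. These cells had been exposed 17 h at 37 C to compounds together with rosiglitazone at 50 nM final, with the beta-lactamase readout taken in the same wells.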

The nature of assay [12]: qHTS assay for small molecule agonists of the antioxidant response element (ARE) signaling pathway (AID 743202; active = well fitted activation curve with a large enough effect in the signal ratio in the repeat runs, not every such curve was filed as active; inconclusive = weak or mixed curves, or effect the other way; inactive = no such curve, though single readings can be large or run the other way; the % refers to the signal ratio; note: potency is the fitted concentration of half-maximal effect). In short, it runs like this:
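An ARE-responsive beta-lactamase gene stably integrated in HepG2 cells serves as reporter. After 5 h plating and 16 h compound incubation at 37 C, fluorescence of the B/G FRET substrate was measured.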

Assay [13] in a line: qHTS assay for small molecule agonists of the antioxidant response element (ARE) signaling pathway - cell viability counter screen (AID 743203; calls by dose curve; note: nearly all actives have a fitted effect of over 55% in size; note: potency is the fitted concentration of half-maximal effect). Put shortly:
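CellSensor ARE-bla HepG2 cells, 2,000 per well, rested 5 hrs at 37C/5% CO2, then exposed to compound in DMSO for 16 hrs; viability read as CellTiter-Glo luminescence after 30 min at room temperature, in the reporter wells.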

Assay [14] in a line: qHTS assay for small molecule activators of the heat shock response signaling pathway - cell viability counter screen (AID 743209). Note: nearly all actives have a fitted effect of over 50% in size. In short, it runs like this:
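CellSensor HSE-bla HeLa cells, plated overnight at 37 C/5% CO2, were exposed to compounds in DMSO for 5 h at 37 C. Viability was then read in the same wells by CellTiter-Glo luminescence after 30 min at room temperature.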

Assay [15] is described as follows: qHTS assay for small molecule activators of the heat shock response signaling pathway (AID 743210; active = well fitted activation curve with a large enough effect in the signal ratio in the repeat runs, with a control signal flat, not every such curve was filed as active; inconclusive = weak or mixed curves; the % refers to the signal ratio;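 note: HeLa cells with beta-lactamase reporter driven by heat shock elements; series mostly up to about 63 µM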). Put shortly:
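In HSE-bla HeLa cells, 5 h compound incubation (37 C) precedes addition of LiveBLAzer B/G substrate; after 2.5 h at room temperature, fluorescence intensity indicates reporter induction.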

The target of another assay is Aromatase (Homo sapiens) (UniProt P11511). The experiment in a line: qHTS assay to identify aromatase inhibitors (AID 743083). Note: nearly all actives have a fitted effect of over 55% in size. Note: potency is the fitted concentration of half-maximal effect.
Chain of Aromatase (Homo sapiens) (P11511 whole entry, looked up): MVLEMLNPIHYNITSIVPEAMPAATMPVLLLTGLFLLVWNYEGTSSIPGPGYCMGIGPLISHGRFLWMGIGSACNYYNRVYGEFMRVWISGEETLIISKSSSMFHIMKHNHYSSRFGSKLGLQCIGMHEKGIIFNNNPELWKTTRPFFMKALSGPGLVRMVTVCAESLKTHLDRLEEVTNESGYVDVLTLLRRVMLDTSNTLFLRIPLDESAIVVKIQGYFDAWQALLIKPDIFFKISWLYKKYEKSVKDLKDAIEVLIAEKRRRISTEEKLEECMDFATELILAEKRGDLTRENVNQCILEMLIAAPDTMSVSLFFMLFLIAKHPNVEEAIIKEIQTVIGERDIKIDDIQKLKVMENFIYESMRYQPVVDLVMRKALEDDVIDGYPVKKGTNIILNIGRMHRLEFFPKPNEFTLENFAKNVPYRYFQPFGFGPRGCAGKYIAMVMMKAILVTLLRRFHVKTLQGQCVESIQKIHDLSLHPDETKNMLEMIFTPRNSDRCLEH
Assay [16] concerns the target Aryl hydrocarbon receptor (Homo sapiens) (UniProt P35869). The assay can be described thus: qHTS assay to identify small molecule that activate the aryl hydrocarbon receptor (AhR) signaling pathway (AID 743085).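 For activation: HG2L7.5c1 human HepG2 liver cells with stably integrated DRE-driven firefly reporter; series mostly up to about 70 µM.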 Note: nearly all actives have a fitted effect of over 15% in size. Note: potency is the fitted concentration of half-maximal effect. In short, it runs like this: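 Luminescence read-out: ONE-Glo reagent, 30 min at room temperature, in HG2L7.5c1 HepG2 reporter cells treated 24 h at 37C. Viability was measured beforehand by CellTiter-Fluor fluorescence after 30 min at 37C.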

Assay [17] deals with Peroxisome proliferator-activated receptor gamma (Homo sapiens) (UniProt P37231). The assay can be described thus: qHTS assay to identify small molecule agonists of the peroxisome proliferator-activated receptor gamma (PPARg) signaling pathway (AID 743094; active = well fitted activation curve with a large enough effect in the signal ratio in the repeat runs, not every such curve was filed as active; inconclusive = weak or mixed curves, or effect the other way; inactive = no such curve, though single readings can be large or run the other way; the % refers to the signal ratio). In short, it runs like this: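 GeneBLAzer PPARg UAS-bla HEK293H cells carrying a stably integrated beta-lactamase reporter were pre-incubated 5 h at 37C, then exposed to compounds in DMSO for 17 h at 37C; LiveBLAzer B/G FRET substrate was added for 1 h at room temperature and fluorescence read.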
Chain of Peroxisome proliferator-activated receptor gamma (Homo sapiens) (P37231 whole entry, looked up): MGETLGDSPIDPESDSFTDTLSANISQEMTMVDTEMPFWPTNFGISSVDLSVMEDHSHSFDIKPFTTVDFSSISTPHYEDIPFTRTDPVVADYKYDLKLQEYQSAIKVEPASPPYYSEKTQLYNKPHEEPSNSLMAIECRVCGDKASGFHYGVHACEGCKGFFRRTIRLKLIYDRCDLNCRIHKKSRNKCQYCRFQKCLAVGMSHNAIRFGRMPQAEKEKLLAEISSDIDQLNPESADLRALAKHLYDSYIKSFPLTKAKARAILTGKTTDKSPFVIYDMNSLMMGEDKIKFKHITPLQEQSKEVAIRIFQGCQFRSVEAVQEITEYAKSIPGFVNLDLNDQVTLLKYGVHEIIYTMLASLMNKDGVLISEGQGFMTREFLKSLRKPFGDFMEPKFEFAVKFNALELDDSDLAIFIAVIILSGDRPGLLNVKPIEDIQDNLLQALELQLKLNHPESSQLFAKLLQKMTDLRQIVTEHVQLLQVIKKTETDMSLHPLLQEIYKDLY

Assay [18] has the same target. The assay can be described thus: qHTS assay to identify small molecule antagonists of the peroxisome proliferator-activated receptor gamma (PPARg) signaling pathway (AID 743191; calls by dose curve; note: potency is the fitted concentration of half-maximal effect; nearly all actives have a fitted effect of over 30% in size). In short, it runs like this:
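Beta-lactamase reporter under UAS control in HEK293H PPARg-bla cells; compound treatment 17 h at 37C. Read-out: fluorescence intensity after 1 h room-temperature incubation with LiveBLAzer B/G FRET substrate.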

Activity calls are given as the source filed them. Unless noted, calls come from the whole dose curve; as a rule, active = well fitted curve in the direction sought with a large enough effect in the repeat runs; inconclusive = weak or mixed curves; inactive = no such curve, though single readings can be large; an effect the other way counts as inactive or inconclusive.

Chain of Estrogen receptor (Homo sapiens) (P03372 whole entry, looked up): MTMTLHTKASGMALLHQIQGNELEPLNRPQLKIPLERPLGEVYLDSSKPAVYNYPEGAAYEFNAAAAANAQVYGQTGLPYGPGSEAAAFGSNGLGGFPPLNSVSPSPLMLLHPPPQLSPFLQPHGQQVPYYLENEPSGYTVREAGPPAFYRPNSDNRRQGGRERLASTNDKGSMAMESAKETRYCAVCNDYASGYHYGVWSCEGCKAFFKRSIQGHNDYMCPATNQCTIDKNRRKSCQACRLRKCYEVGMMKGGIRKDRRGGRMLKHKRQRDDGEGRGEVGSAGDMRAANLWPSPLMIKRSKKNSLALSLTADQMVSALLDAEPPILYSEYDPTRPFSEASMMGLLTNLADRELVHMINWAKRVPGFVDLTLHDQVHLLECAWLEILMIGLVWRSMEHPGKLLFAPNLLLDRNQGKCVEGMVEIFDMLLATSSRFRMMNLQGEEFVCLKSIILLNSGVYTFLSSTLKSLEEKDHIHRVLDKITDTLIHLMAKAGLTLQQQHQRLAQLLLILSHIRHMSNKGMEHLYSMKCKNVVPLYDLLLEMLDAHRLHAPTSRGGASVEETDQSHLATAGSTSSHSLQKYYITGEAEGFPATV
Chain of Aryl hydrocarbon receptor (Homo sapiens) (P35869 whole entry, looked up): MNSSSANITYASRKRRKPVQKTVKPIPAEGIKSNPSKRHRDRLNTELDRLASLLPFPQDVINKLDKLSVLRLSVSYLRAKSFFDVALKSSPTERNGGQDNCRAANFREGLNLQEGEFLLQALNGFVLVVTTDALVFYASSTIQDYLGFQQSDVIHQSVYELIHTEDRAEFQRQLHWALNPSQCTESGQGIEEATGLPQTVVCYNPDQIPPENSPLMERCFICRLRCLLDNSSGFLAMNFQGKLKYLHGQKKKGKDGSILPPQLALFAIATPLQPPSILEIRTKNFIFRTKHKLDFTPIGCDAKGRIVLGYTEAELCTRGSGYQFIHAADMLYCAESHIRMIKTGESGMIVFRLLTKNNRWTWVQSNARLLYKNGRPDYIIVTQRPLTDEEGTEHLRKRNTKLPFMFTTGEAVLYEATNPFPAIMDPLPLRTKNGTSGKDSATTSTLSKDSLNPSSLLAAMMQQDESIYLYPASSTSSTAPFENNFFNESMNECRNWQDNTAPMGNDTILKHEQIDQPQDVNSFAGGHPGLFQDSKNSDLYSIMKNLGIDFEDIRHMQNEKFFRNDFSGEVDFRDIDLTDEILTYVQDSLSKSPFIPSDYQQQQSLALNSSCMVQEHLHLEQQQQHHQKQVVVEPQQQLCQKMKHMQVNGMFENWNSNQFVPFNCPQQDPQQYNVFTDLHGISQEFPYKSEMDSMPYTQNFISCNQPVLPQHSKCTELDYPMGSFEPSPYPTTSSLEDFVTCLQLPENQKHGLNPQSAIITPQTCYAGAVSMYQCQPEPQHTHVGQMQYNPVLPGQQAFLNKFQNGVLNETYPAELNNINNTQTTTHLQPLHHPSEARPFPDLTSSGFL

Consider `Cc1ccc(C)cc1`, for which the Potency entry in assay [1], in assay [3], in assay [4], in assay [5], in [6] and in assay [7] was “inactive” each time. Moreover, the Potency entry in assay [8], in assay [9], in [10], in assay [11], in assay [12] and in [13] was “inactive” each time. In addition, the Potency result in assay [14] and in assay [15] was “inactive” throughout. The outcome in assay [2] was inactive.
With `O=S(=O)(O)c1ccccc1/C=C/c1ccc(-c2ccc(/C=C/c3ccccc3S(=O)(=O)O)cc2)cc1`, the Potency result (in [1]; in assay [4]; in assay [6]; in [7]; with Aromatase (Homo sapiens); in assay [16]) was “inactive” throughout. Also, the Potency result in assay [11] and in assay [14] was “inactive” in each case. In addition, the call in [2] was inactive.
On to `Cc1nc2n(c(=O)c1CCN1CCC(c3noc4cc(F)ccc34)CC1)CCCC2`, for which the Potency entry (in assay [1]; in [3]; in [4]; in assay [5]; in assay [6]; with Aromatase (Homo sapiens)) was “inactive” throughout. In addition, the Potency result in [9], in assay [16], in assay [10], in assay [11], in assay [13] and in [14] was “inactive” each time. For the same compound, the Potency result in [15] was “inactive”. The call in assay [2] was inactive.
For the compound `Cc1cc(=O)oc2cc(O)cc(O)c12`, the Potency entry (in [1]; in [3]; in [4]; in [5]; in assay [7]; with Aromatase (Homo sapiens)) was “inactive” each time. Further, the Potency result in assay [10], in assay [11], in assay [13] and in assay [14] was “inactive” throughout. The call in assay [2] was inactive. Moreover, in [16], the Potency was 15.4 µM (active).
Turning to `C#C[C@]1(O)CC[C@H]2[C@@H]3[C@H](C)CC4=C(CCC(=O)C4)[C@H]3CC[C@@]21C`, the Potency in assay [1] was 26.6 µM (active); in assay [5], 13.4 nM [inconclusive] (active); in [6], 0.0038 µM (active); in assay [12], 23.7 µM (active). Moreover, the Potency result (in assay [4]; in [7]; in assay [8]; in the assay with Aromatase (Homo sapiens); in assay [9]; in [16]) was “inactive” in each case. The Potency entry in assay [10], in [11], in [13] and in assay [14] was “inactive” each time.
For `c1ccc(C(O[C@@H]2CCCN(CCc3ccc4c(c3)OCO4)C2)c2ccccc2)cc1`, the results for the Potency in assay [1] and in assay [13] were 30.6 µM (active) and 61.1 µM (active), respectively. Moreover, the Potency entry in [3], in [5], in assay [8], in assay [10], in [11] and in assay [14] was “inactive” throughout.
On to `OC12N=C(c3ccccc3)SC1Cc1cc(Cl)ccc12` (stereo unspecified), for which the Potency was 61.1 µM (active) in assay [1], 54.9 µM [inhibitor] (active) in [3], 27.3 µM (active) in assay [6] and 24.3 µM (active) in [16]. Besides, the Potency entry (in assay [4]; in assay [5]; in assay [8]; with Aromatase (Homo sapiens); in assay [9]; in assay [17]) was “inactive” in each case. In addition, the Potency result in assay [11], in assay [13] and in assay [14] was “inactive” in each case.
Consider `COC(=O)C1=C(C)NC(C)=C(C(=O)OCCN2CCN(C(c3ccccc3)c3ccccc3)CC2)C1c1cccc([N+](=O)[O-])c1` (stereo unspecified), for which the Potency in assay [1] was 6.68 µM (active); in assay [3] it was 8.49 µM [inconclusive] (active); in assay [8], 3.76 µM (active); with Aromatase (Homo sapiens), 13.3 µM (active); in assay [18], 9.44 µM (active). In addition, in [2], the call was inactive. Further, the Potency entry in assay [4], in assay [5], in assay [9], in assay [16], in assay [11] and in assay [14] was “inactive” throughout.
Take `CC/C=C\CCCCCO`: the Potency result in [1], in assay [4], in assay [8], in assay [11], in assay [12] and in assay [13] was “inactive” in each case. In addition, the Potency entry in assay [14] and in assay [15] was “inactive” each time. The compound was called inactive in assay [2].
On to `CCc1cccc(CC)c1NC(=O)CN(CC(=O)O)CC(=O)O`, for which the Potency entry in [1], in assay [3], in assay [5], in assay [6], in [7] and in assay [8] was “inactive” each time. The Potency result (in the assay with Aromatase (Homo sapiens); in assay [9]; in assay [16]; in assay [10]; in [17]; in assay [11]) was “inactive” in each case. Further, the Potency entry in assay [13] and in assay [14] was “inactive” throughout. In addition, in [2], the compound was called inactive.
